Hits are enriched below; roughly 11% of the tested compounds scored in any of these assays.
FLuc inh-1: Firefly luciferase inhibition profiling of diverse chemical library using quantitative high-throughput screening | Luciferin 4-monooxygenase (Photinus pyralis), P08659 | purified P. pyralis luciferase, luminescence, biochemical | Potency, µM (highest dose often 115 µM), hits mostly inhibitors | 76,000 compounds, 2.5% hits; further: on the % scale 0 is the no-effect control and ±100 the full control effect; nearly all actives have a fitted effect of over 65% in size
Target sequence (P08659 whole entry, looked up): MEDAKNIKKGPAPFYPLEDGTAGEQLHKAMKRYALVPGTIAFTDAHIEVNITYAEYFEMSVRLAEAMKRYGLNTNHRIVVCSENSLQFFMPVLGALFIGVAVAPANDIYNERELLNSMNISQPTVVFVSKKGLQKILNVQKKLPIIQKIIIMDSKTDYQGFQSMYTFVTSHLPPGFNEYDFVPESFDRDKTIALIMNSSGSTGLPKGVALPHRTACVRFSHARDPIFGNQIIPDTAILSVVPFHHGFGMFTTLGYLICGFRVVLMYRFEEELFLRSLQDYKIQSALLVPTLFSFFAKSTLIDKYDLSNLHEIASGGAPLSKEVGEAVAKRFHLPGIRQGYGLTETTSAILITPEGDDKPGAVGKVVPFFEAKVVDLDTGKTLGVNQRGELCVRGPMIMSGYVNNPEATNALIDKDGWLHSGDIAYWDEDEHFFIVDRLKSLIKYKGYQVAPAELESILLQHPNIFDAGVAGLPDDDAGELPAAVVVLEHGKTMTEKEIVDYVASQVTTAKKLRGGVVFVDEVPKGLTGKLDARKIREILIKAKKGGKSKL
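FLuc 10nM, D-luciferin 10uM, ATP 10uM, Mg acetate 10mM, Tris acetate pH 7.5, Tween/BSA; cpd qHTS; enzyme added last; CCD luminescence.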
HEK293 tox: Cytotoxic Profiling in HEK 293 Cell Line of Diverse Libraries Using Quantitative High-Throughput Screening; HEK 293 viability, ATP luminescence (CellTiter-Glo), 48-72 h; Potency, µM (highest dose often 115 µM), for inactives: at the highest dose activity change, negative = cytotoxicity, usual class: inhibitors; 94,000 compounds, 6.6% hits; further: on the % scale 0 is the no-effect control and ±100 the full control effect; nearly all actives have a fitted effect of over 60% in size
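ATP-coupled CellTiter-Glo luminescence served as viability read-out, recorded 10 min after reagent addition at room temperature. HEK 293 cells, 250 cells/well, had been incubated with pintool-transferred compound for 48 or 72 hr at 37 degree Celsius.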
hNpr1 antagonist: Natriuretic polypeptide receptor (hNpr1) antagonism - Primary qHTS; 76,000 compounds, 1.6% hits; HEK293 hNpr1 GloSensor cGMP, ANP-stimulated luminescence; Atrial natriuretic peptide receptor 1 (Homo sapiens), P16066; Potency, µM (doses to about 46.3 µM), without a hit: top-dose activity change, negative = inhibition, actives largely listed as inhibitors; AID 1347048, 2019; calls by dose curve; further: on the % scale 0 is the no-effect control and ±100 the full control effect; nearly all actives have a fitted effect of over 60% in size
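HEK293 cells stably expressing human Npr1 and cGMP GloSensor pGS-40F, loaded 2 h with 2% GloSensor reagent, given compound 30 min at room temperature. Luminescence read before and 20 min after 0.1 nM hNppA.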
NIH3T3 tox: Cytotoxic Profiling in NIH 3T3 Cell Line of Diverse Libraries Using Quantitative High-Throughput Screening; NIH 3T3 viability, CellTiter-Glo ATP luminescence, 48-72 h; Potency, µM (series often up to 96.7 µM), inactives show at the top dose activity change, negative = cytotoxicity, actives largely listed as inhibitors; 94,000 compounds, 4.3% hits; AID 1345082, 2018; further: on the % scale 0 is the no-effect control and ±100 the full control effect; nearly all actives have a fitted effect of over 55% in size
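Cytotoxicity was measured by CellTiter-Glo ATP luminescence after 48 or 72 h compound exposure at 37 °C. Mouse NIH 3T3 fibroblasts were seeded at 400 cells/well and dosed by 23 nL pin transfer.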
FLuc SDR -ATP: Firefly luciferase (FLuc-C-HiBiT) SDR gain of signal screen - without ATP; shares compounds with FLuc inh-1; Potency, µM (top dose mostly 32.7 µM), for inactives: at the highest dose activation (signal gain), hits mostly activators; Purified FLuc-C-HiBiT, Nano-Glo HiBiT luminescence, no ATP; 1,300 compounds, 7.8% hits; further: nearly all actives have a fitted effect of over 55% in size
FLuc SDR ATP: Firefly luciferase (FLuc-C-HiBiT) SDR gain of signal screen - plus ATP | shares compounds with FLuc inh-1 | purified FLuc-C-HiBiT + ATP, HiBiT complementation luminescence | Potency, µM (titrated, usually from 32.7 µM), for inactives: at the top dose activation (gain of signal), most hits filed as activators | 1,300 compounds, 8.7% hits | AID 1963319, 2024;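 further: signal reports ligand binding via conformational change of the enzyme rather than luciferase catalysis; % of control where 0% means no effect; nearly all actives have a fitted effect of over 55% in size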
FLuc inh-2: Firefly luciferase (FLuc-C-HiBiT) enzymatic inhibition screen - Functional assay | shares compounds with FLuc inh-1 | purified FLuc-C-HiBiT enzyme, luciferin luminescence | Potency, µM (top dose mostly 32.7 µM), without a hit: top-dose activity change, negative = inhibition, actives largely listed as inhibitors | 1,300 compounds, 42% hits | AID 1963320, 2024; further: on the % scale 0 is the no-effect control and ±100 the full control effect; nearly all actives have a fitted effect of over 70% in size
Active calls of the source: *; i = inactive; ? = inconclusive; / = no result given; [ ] = remark or other dose. Unless noted, the call rests on the fitted dose curve; in most records, active means well fitted curve in the direction sought with a large enough effect; inconclusive means small, poorly fitted or top-dose-only effect, or another doubt; inactive means no such curve, though single readings can be large; an effect the other way counts as inactive or inconclusive. Potency means the concentration at half of the fitted maximal effect.

SMILES	FLuc inh-1	HEK293 tox	hNpr1 antagonist	NIH3T3 tox	others
COc1ccccc1CN1CC[C@@](C)(O)[C@H](N2CCCC2)C1	i	?	0.1%	?
COc1cc(OC)cc(C(=O)Nc2ccc(-c3nnc4n3CCCC4)cc2)c1	i	4.6%	3.6%	-1.0%
CCc1ccc(Nc2nc(-c3ccccc3F)no2)cc1	2.51µM*	?	12.6µM*	?	FLuc SDR -ATP=19.7%;FLuc SDR ATP=19.3%;FLuc inh-2=6.24µM*
COc1cc(OC)cc(C(=O)Nc2ccc(-c3nc4ccccc4s3)cc2C)c1	/	/	/	/	FLuc SDR -ATP=12.8%;FLuc SDR ATP=11.0%;FLuc inh-2=3.2%
CN(Cc1ccc(F)cc1)C(=O)C(C)(C)C	i	i	16.1%[70.6 µM]	1.4%[174 µM]
CCOc1cccc(CNC(=O)C2CCN(C(=O)c3ncn4c3COC(c3ccccc3)C4)CC2)c1 (centres undefined)	14.1µM*	12.6%	-11.8%	-2.0%	FLuc SDR -ATP=16.5%;FLuc SDR ATP=?;FLuc inh-2=?
Cc1nn(-c2ccccc2)c2c1C(C)N(C1CCN(C(=O)c3ccc(Cl)nc3)CC1)C2=O (centres undefined)	/	?	/	35.5µM*
CC(C)c1nc(C2Cc3ccccc3N2C(=O)NC2CCCC2)no1 (centres undefined)	7.94µM*	?	?	?	FLuc SDR -ATP=15.7%;FLuc SDR ATP=14.9%;FLuc inh-2=?
Cc1cccc(C(=O)N2CCC(Cc3nncn3Cc3ccccc3)CC2)c1	/	?	/	-10.2%
O=C(COc1ccccc1)N1CCC(n2cc(-c3nc(-c4ccccc4)no3)nn2)CC1	i	?	0.0%	12.6µM*
O=C(NCc1ccccc1Cl)c1cn2cc(-c3ccccc3)sc2n1	/	-1.1%	/	-13.6%
COc1ccc(CC(=O)Nc2ccc(-c3nc4ccccc4s3)cc2Cl)cc1	/	/	/	/	FLuc SDR -ATP=15.6%;FLuc SDR ATP=12.8%;FLuc inh-2=-10.8%
COc1cccc(-c2cc3c(=O)n(CCNC(=O)c4ccccc4F)ccn3n2)c1	?	?	-7.9%	-28.2%
COc1ccc(CC(=O)Nc2ccc(-c3nc4ccccc4s3)c(C)c2)cc1OC	/	/	/	/	FLuc SDR -ATP=19.2%;FLuc SDR ATP=13.9%;FLuc inh-2=-13.0%
CCCc1noc(-c2nc(-c3ccccc3F)no2)n1	5.62µM*	-19.4%	?	-11.9%	FLuc SDR -ATP=14.3%;FLuc SDR ATP=19.9%;FLuc inh-2=?
CCCn1ncc(-c2nc(-c3ccncc3)no2)c1C	2.51µM*	35.5µM*	?	?	FLuc SDR -ATP=?;FLuc SDR ATP=?;FLuc inh-2=8.81µM*
Cc1nnc(-c2cc(-c3ccc([S+](C)(=O)[O-])cc3)ccn2)n1Cc1ccccc1	i	?	-11.2%[70.6 µM]	?
COc1ccc(C2Cn3nnc(C(=O)NCc4cc(OC)ccc4OC)c3CO2)cc1 (centres undefined)	i	?	-0.9%	-21.3%
Cc1ncc2c(n1)CCCN(CC(=O)NCCC(C)C)C2=O	/	-8.0%	/	-9.3%
Nc1nc2c([nH]c(=S)n2C2OC(CO)C(O)C2O)c(=O)[nH]1 (centres undefined)	/	/	/	/	FLuc SDR -ATP=-0.1%;FLuc SDR ATP=-0.5%;FLuc inh-2=2.48µM*
O=C(Nc1ccc(F)c(Cl)c1)C1CCN(C(=O)c2ncn3c2COC(c2ccccc2)C3)CC1 (centres undefined)	1.78µM*	6.8%	?	i	FLuc SDR -ATP=12.6%;FLuc SDR ATP=0.7µM*;FLuc inh-2=0.989µM*
CCCNC(=O)C1C(c2cccc(NC(=O)c3ccc(C)cc3)c2)OC(=O)N1Cc1ccc(C)cc1 (centres undefined)	8.91µM*	?	?	?	FLuc SDR -ATP=16.3%;FLuc SDR ATP=4.42µM*;FLuc inh-2=4.42µM*
O=C(Nc1cccc(F)c1)C1CCN(C(=O)c2ncn3c2COC(c2ccccc2)C3)CC1 (centres undefined)	1µM*	6.2%	?	-0.7%	FLuc SDR -ATP=9.9%;FLuc SDR ATP=0.989µM*;FLuc inh-2=0.881µM*
CN1CC(=O)N(C2CCCC2)Cc2c1ncnc2N1CCOCC1	i	2.7%[172 µM]	0.3%[70.6 µM]	-4.8%[138 µM]	FLuc SDR -ATP=11.8%[49.3 µM];FLuc SDR ATP=8.3%[49.3 µM];FLuc inh-2=2.4%[49.3 µM]
N#Cc1ccc(CN2CCC(N3Cc4cccn4C3=O)CC2)cc1	/	?	/	-24.0%
SMILES	FLuc inh-1	HEK293 tox	hNpr1 antagonist	NIH3T3 tox	others
Fc1ccc(-c2cn3cc(Cc4ccccc4)sc3n2)cc1	/	/	/	/	FLuc SDR -ATP=?;FLuc SDR ATP=?;FLuc inh-2=0.279µM*
Cc1nn(-c2ccc(C(C)(C)C)cc2)c(C)c1[C@@H]1C=C[C@@H](NC(=O)CCCC(=O)O)C1	22.4µM*	-23.5%[172 µM]	-10.8%[70.6 µM]	?	FLuc SDR -ATP=24.7%[49.3 µM];FLuc SDR ATP=?;FLuc inh-2=?
COc1ccc(CC(=O)Nc2cnc(-c3ccc(C)cc3)nc2)cc1	?	-10.8%	-0.9%	-6.7%
Cc1ccc(NC(=O)C2CCN(C(=O)c3ncn4c3COC(c3ccccc3)C4)CC2)cc1 (centres undefined)	2µM*	9.0%	-23.1%	-9.4%	FLuc SDR -ATP=11.6%;FLuc SDR ATP=1.57µM*;FLuc inh-2=1.76µM*
Cc1cc(C)cc(NC(=O)C2CCN(C(=O)c3ncn4c3COC(c3ccccc3)C4)CC2)c1 (centres undefined)	8.91µM*	6.3%	-3.3%	i	FLuc SDR -ATP=15.6%;FLuc SDR ATP=?;FLuc inh-2=3.13µM*
Cc1ccc(C(=O)Nc2onc3c2CCCC3)cc1	/	/	/	/	FLuc SDR -ATP=?;FLuc SDR ATP=3.94µM*;FLuc inh-2=0.989µM*
O=C(O)[C@@H]1CN(Cc2ccccc2)C[C@@H]1C(=O)N1CCc2ccccc21	i	i	1.4%	-1.2%	FLuc SDR -ATP=12.6%;FLuc SDR ATP=9.2%;FLuc inh-2=1.2%
COCC1CCN(c2ccc(-c3nc(-c4ccccc4C)no3)cn2)C1 (centres undefined)	14.1µM*	?	?	-25.0%	FLuc SDR -ATP=14.5%;FLuc SDR ATP=16.4%;FLuc inh-2=?
CCOC(=O)N1CCc2c(sc(NCc3sccc3C)c2C(=O)Nc2ccc(OC)cc2OC)C1	/	/	/	/	FLuc SDR -ATP=7.7%;FLuc SDR ATP=?;FLuc inh-2=4.95µM*
COc1ccc(Nc2cc3c(cn2)NCCN(Cc2ccccc2)C3)cn1	i	?	-0.2%[70.6 µM]	?
Cc1nn(-c2ccccc2)c2c1C(C)N(C1CN(C(=O)NC3CCCC3)C1)C2=O (centres undefined)	/	?	/	28.2µM*
CC(C)(C)n1cc(-c2cc(C(=O)N3C[C@H]4CC[C@H]3C4)c3ccccc3n2)cn1	2.82µM*	?	-9.7%	?	FLuc SDR -ATP=?;FLuc SDR ATP=?;FLuc inh-2=7µM*

Bioassay records: PubChem BioAssay, National Center for Advancing Translational Sciences (NCATS)
